About 680 (0.72%) of roughly 94,000 compounds were called active. Only a selection was taken, and actives are over-represented in it overall. Unmarked numbers belong to inactive results. Rule as the data show it: active = z-score above about 3.2; inactive = the rest.

For the assay, the target named is M-phase inducer phosphatase 2 (Homo sapiens) + Cyclin-dependent kinase 2 (Homo sapiens) + Cyclin-A2 (Homo sapiens) (UniProt P30305+P24941+P20248). Nature of the assay: primary biochemical HTRF screen for blockers of M-phase inducer phosphatase 2 binding to CDK2/cyclin A (AID 1259370). The following applies: HTRF CDC25B-CDK2/CyclinA binding, anti-His/anti-Flag; hits give high values.
`C=CCN(Cc1nc(-c2ccc(C)cc2)no1)S(=O)(=O)c1ccc(Br)cc1`: the z-score is -1.17.
With `O=C(C1CCN(S(=O)(=O)c2cccs2)CC1)N1CCN(c2ccccc2Cl)CC1` the figure was -0.01; with `Cc1ccc(CSc2nc(-c3ccccc3)c(C#N)c(=O)[nH]2)cc1`, -0.77.
For `Cn1c(=O)c2c(c3ccccc31)OC(=O)CC2c1ccc(Br)cc1` (stereo unspecified), the z-score was -0.71.
Next, `CCC(C)N(CCNC(=O)Nc1cn(C)c(=O)c2ccccc12)Cc1ccco1` (stereo unspecified): 12.3 (active); `Cc1ccc(N(CC(=O)NC(C(C)C)C(C)C)S(C)(=O)=O)cc1Cl`: -1.52; `CCCc1c(C)nc2ncnn2c1Nc1ccc(CC)cc1`: -2.22.
For the compound `CCOc1cc(-n2cnnn2)c(OCC)cc1N`, the z-score was 14.4 (active).
Next, `COc1ccc(C(=O)Oc2ccc3c(c2)oc(=O)c2ccccc23)cc1`: -0.65.
In the case of `O=C1CCCN1CCCn1c(=O)[nH]c2ccccc2c1=O`, the z-score was -0.94.
`Clc1ccc(N2CCCC2)nn1`: the z-score is 0.42.
As to `Cn1c(=O)n(CCc2ccccc2)c(=O)c2c3c(sc21)COC(C)(C)C3`, the z-score was -1.21.
In the case of `c1cc(CNCc2ccc3c(c2)OCO3)ccn1`, the z-score was -0.83.
For the compound `CCSc1nc2c(c(=O)[nH]1)C(c1ccc(OC)c(Br)c1)CC(=O)N2` (stereo unspecified), the z-score was -0.2.
For `COc1ccc(-c2ccc(Cc3nc(-c4ccc(OC)cc4)no3)cc2)cc1`, the z-score was -3.73.
Next, `CCCCN(CC)C(=O)c1nn(C)c2c1COc1ccccc1-2`: -1.21.
Next, `CC(C)(C)c1cn2c3ccccc3n(CCN3CCOCC3)c2n1`: 0.1; `O=C(c1cccnc1)N(c1cc2sc(=O)oc2c2ccccc12)S(=O)(=O)c1ccccc1`: 12.3 (active); `Cc1nn(C(C)C(=O)NCc2ccco2)c(=O)c2cc3occc3n12` (stereo unspecified): -0.04.
With `COc1cccc(C2CC(=O)N3CN(c4ccc(Br)cc4)CSC3=C2C#N)c1` (stereo unspecified) the figure was 7.44 (active); with `COc1cccc([C@@H]2Nc3ccc(S(=O)(=O)Nc4ccccc4)cc3[C@@H]3C=CC[C@@H]32)c1`, -1.16.
Consider `C=C1c2cc(OCC)ccc2NC(=O)N1c1ccc(Cl)cc1`, for which the z-score is -0.12.
With `O=S(=O)(NCc1ccccc1)c1ccc(-c2ccc(S(=O)(=O)NCc3ccccc3)cc2)cc1` the figure was -0.47; with `NC(=O)C1CCN(CC(O)COc2ccc(Cl)c(Cl)c2)CC1` (stereo unspecified), -0.09.
With `Cc1cc2c(c(=O)n1CC1CCCO1)C(c1cccc(Br)c1)C(C#N)=C(N)O2` (stereo unspecified) the figure was -0.22; with `Cc1nc(N)[nH]c(=O)c1Br`, 0.46.
With `COc1ccc(OC)c(C2C(C#N)=C3N=C(N)c4ccccc4N3C3=C2C(=O)CCC3)c1` (stereo unspecified) the figure was 0.51; with `Cc1cc(C)c2c(n1)nn1c(C)c(CCC(=O)NCCCN3CCCC3=O)c(C)nc21`, -0.15; with `CCOc1cccc2c1N[C@@H](c1ccc(C(=O)O)cc1)[C@H]1CC=C[C@@H]21`, 11.8 (active).
Consider `O=C(/C=C/c1ccc(Cl)cc1)Nc1ccc(-c2nc3ccccc3o2)c(O)c1`, for which the z-score was -2.66.
With `COc1ccc(OC)c(C2CC(=O)N3CN(Cc4ccco4)CSC3=C2C#N)c1` (stereo unspecified) the figure was -3.58.
Next, `CSC1=C(C#N)C(c2ccccc2C)CC(=O)N1` (stereo unspecified): -0.39; `CC1CC(C)CN(C(=O)C(=O)c2c[nH]c3ccccc23)C1` (stereo unspecified): -1.24.
Turning to `O=C1c2cccc3cccc(c23)C(=O)N1c1cccc(O)c1`, the z-score is -0.15.
With `CCOC(=O)c1c(CN(CC)CC)n(C)c2cc(Br)c(OC)cc12` the figure was -0.02.
With `NC(=O)C1CCN(C(=O)C(=O)c2c[nH]c3ccccc23)CC1` the figure was -2.56.
On to `COc1ccc(-c2n[nH]c3c2C(c2cccc(Br)c2)NC3=O)cc1` (stereo unspecified), for which the z-score was 0.39.
With `Cc1ccc(NC(=O)CSc2nc(N)c3c4c(sc3n2)COC(C(C)C)C4)cc1` (stereo unspecified) the figure was -24.7; with `N=C1C(c2nc3ccccc3[nH]2)=C(O)CN1c1ccc(Oc2ccccc2)cc1`, 1.4.
With `COc1ccc(S(=O)(=O)N(C(=O)c2ccncc2)c2ccc3oc(=O)sc3c2)cc1OC` the figure was -3.46; with `COc1ccc(C2CC(=O)N3CN(c4ccccc4OC)CSC3=C2C#N)c(OC)c1` (stereo unspecified), 8.02 (active); with `CC(C)Cc1c(O)nc(SCC(=O)NCc2ccco2)[nH]c1=O`, 0.23.
In the case of `CCSc1nc(-c2ccc(Cl)cc2)c(C#N)c(=O)[nH]1`, the z-score was -0.88.
Next, `Cc1nc(-n2cnc3ccccc32)c2c3c(sc2n1)CCC3`: -2.24; `CCCCc1c(O)nc(SCC(=O)NCc2ccco2)[nH]c1=O`: 4.39 (active); `COC(=O)c1ccc2snnc2c1`: -0.98.
With `CCOC(=O)N1CCN(c2c(NCCN3CCN(c4cccc(Cl)c4)CC3)c(=O)c2=O)CC1` the figure was -2.84; with `COc1ccccc1-c1nc(SCC(=O)c2ccc(Br)cc2)n[nH]1`, -0.98.
Next, `Cc1cc(=O)nc2c3ccccc3n(CC(=O)NC3CCC(C)CC3)n12` (stereo unspecified): -1.08; `COC(=O)c1sc(=S)n(-c2ccc(Cl)cc2)c1C`: -0.46; `O=C(O)c1cccc(N2C(=O)c3ccc4c5c(ccc(c35)C2=O)CC4)c1`: 8.86 (active).
Consider `COCCOC(=O)C1=C(C)NC2=C(C(=O)C(C(=O)OC)C(C)C2)C1c1cccc(Br)c1` (stereo unspecified), for which the z-score is -0.35.
Regarding `CCC(C)NC(=O)C1CCN(C(=O)c2sccc2-n2cccc2)CC1` (stereo unspecified), the z-score is -1.11.
Next, `CCOC(=O)N1CCC(c2cc(=O)n(-c3ccccc3)[nH]2)CC1`: 7.05 (active); `C=CCN1C=C(OC(=O)COc2ccccc2)c2ccccc2S1(=O)=O`: -2.21; `CCOC(=O)c1c(C)n(C)c2cc3c(cc12)OC(=O)C3(O)C(F)(F)F` (stereo unspecified): -2.18.
With `CCCCn1c2ccccc2c2nc3ccccc3nc21`, the z-score is 19.8 (active).
With `CCCCn1c(CCNC(=O)C(C)(C)C)nc2ccccc21` the figure was 0.64; with `CC(C)n1c(=O)c2c3c(sc2n(Cc2ccccc2)c1=O)COC(C)(C)C3`, -1.8; with `Cc1nc2cc(NCc3ccccn3)ccc2n1C`, 14.6 (active).
With `Cc1nc2ccccc2nc1NO` the figure was 1.05; with `COc1cc(C2CC(=O)N3CN(c4ccc(Br)cc4)CSC3=C2C#N)ccc1O` (stereo unspecified), 0.91; with `COc1ccc(COC(=O)C2=C(C)NC3=C(C(=O)CCC3)C2c2ccc(Br)cc2)cc1` (stereo unspecified), -0.5.
Next, `Cc1nc2ncnn2c(Sc2ccc(N)cc2)c1C`: 3.58; `Cc1cc(C)cc(NS(=O)(=O)c2ccc3c(c2)n(C)c(=O)n3C)c1`: -1.42; `Cc1cc(C)n(CCc2nc3c4ccccc4nc(SCC(=O)NCc4ccco4)n3n2)n1`: -1.06.
For the compound `N#CC1=C(N)OC2=C(C(=O)CCC2)C1c1cccc(O)c1` (stereo unspecified), the z-score is -0.34.
For the compound `CCOC(=O)N1CCN(CC(O)COc2ccc(OC(F)(F)F)cc2)CC1` (stereo unspecified), the z-score was 11.1 (active).
As to `O=C(COc1ccc2c3c(c(=O)oc2c1)CCC3)OC1CCCCC1`, the z-score is -1.13.
With `CCCCN(Cc1ccco1)C(=O)Cn1ncc2c1-c1cc(C)ccc1OC2` the figure was -2.75; with `COc1ccc(N2C(=O)CSC2c2cc(Br)ccc2OC)cc1` (stereo unspecified), -0.41; with `CCCc1nc(C)cc(N2CCOCC2)n1`, -1.62.
Next, `O=C1C2N=NN(Cc3cccc(F)c3)C2C(=O)N1c1ccccc1` (stereo unspecified): 0.2; `C=CCN1C(=O)/C(=C/c2ccc(OC(=O)C34CC5CC(CC(C5)C3)C4)c(OC)c2)SC1=S`: -2.28; `CCn1c(SCC(=O)Nc2c(C)cc(C)cc2C)nc2c(c1=O)SCC2`: -0.71.
Next, `Cc1n[nH]c(=O)c2nn(-c3ccccc3)c(C)c12`: 0.76; `COC(=O)C1=C(OC(=O)COc2ccccc2)c2ccccc2S(=O)(=O)N1C`: -1.66; `CC1CCN(c2cc(NCC(=O)O)c3c4c(onc24)-c2ccccc2C3=O)CC1`: 13.8 (active).
In the case of `Cc1cccc2c1Oc1nc(-c3ccccc3O)[nH]c(=O)c1C2`, the z-score was -0.22.
Next, `CCc1cccc(-n2nnc(S(=O)(=O)c3ccc(C)cc3)c2C)c1`: -0.89; `O=C(CSc1ncnc2nc[nH]c12)c1ccc(O)c(O)c1`: 2.58; `COc1ccc(OCC(O)CN2CCC(C)CC2)cc1` (stereo unspecified): 1.91.
Next, `Cc1ccc(CNc2n[nH]c(-c3ccco3)n2)cc1`: -1.84; `Cc1[nH]c2ccccc2c1C1(O)C(=O)N(Cc2cccs2)c2ccc(Br)cc21` (stereo unspecified): 1.66; `Cn1c(=O)c2c(-c3cccc(Br)c3)n(C(CO)(CO)CO)cc2n(C)c1=O`: 0.09.
Next, `O=C(Nc1ccc(F)cc1)N1CCC(n2c(=O)[nH]c3ccccc32)CC1`: -3.87; `CCOc1ccc(C2CC(=O)N3CN(c4ccc(OC)cc4OC)CSC3=C2C#N)cc1OC` (stereo unspecified): 3.34 (active); `O=C(Nc1ccccc1)N1CCN(Cc2ccccc2)CC1`: 4.1.
With `CC(C)S(=O)(=O)c1cscc1N/C=C(/C#N)C(=O)C1CC1`, the z-score was 0.29.
With `COc1ccc(-c2csc(-c3cc4c([nH]c3=O)CC(c3ccc(OC)c(OC)c3)CC4=O)n2)cc1` (stereo unspecified) the figure was -1.19; with `O=C(CN1CCN(c2ccccn2)CC1)c1ccc2c(c1)CCN2`, -2.4.
For the compound `Cc1ccc(S(=O)(=O)c2nc(S(=O)(=O)c3ccccc3)sc2NCc2ccccn2)cc1`, the z-score is 0.49.
`COC(=O)c1ccc([C@@H]2Nc3ccc(F)cc3[C@@H]3C=CC[C@@H]32)cc1`: the z-score was -0.78.
With `CN1CSC2=C(C#N)C(c3ccc(Br)cc3)CC(=O)N2C1` (stereo unspecified) the figure was 1.4; with `COc1ccccc1-c1nnc(SCc2ccc(F)cc2)o1`, 1.82.
With `O=C(O)C1CCCN(c2cnccn2)C1` (stereo unspecified) the figure was 0.23.

Source of the values: PubChem BioAssay AID1259370 (Center for Chemical Genomics, University of Michigan, 2018).
